Screening data from PubChem BioAssay.
DENV2 CPE rescue = inhibitors of DENV2 cytopathic effect, primary screen, cell-based, plate reader, single concentration; DENV2-infected cells, cytopathic effect rescue; CPE inhibition, % at 9.99 µM; 350,000 tested, 1.7% active; AID 651640, 2012; in the data active means CPE inhibition above about 20%, passing the limit was not always enough; tested in BHK-21 cells;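 further: 0% = median of neutral control wells and 100% = median of positive control wells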
ERp5 block = inhibitors of ERp5-driven insulin aggregation, primary screen, biochemical, turbidity, absorbance 650 nm, single point; Protein disulfide-isomerase A6 (Homo sapiens), Q15084; 90 min; inhibition, % at 9.99 µM; 350,000 tested, 0.05% active; AID 651711, 2012;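 active means mean replicate inhibition above about 25%, with every replicate also reaching it, limit read from the data, passing the limit was not always enough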
SIRT5 block = SIRT5 desuccinylase inhibitors, primary screen, biochemical, fluorescence imaging, single point, set 5; Purified SirT5, succinyl-peptide AMC, trypsin-coupled fluorescence; inhibition, % at 15 µM; AID 652115, 2013; 330,000 tested, 1.1% active; NAD-dependent protein deacylase sirtuin-5, mitochondrial (Homo sapiens), Q9NXA8; in the data active means inhibition above about 15%
PDI turbidity = inhibitors of human PDI, primary screen, biochemical, turbidity, single point, plate reader; PDI insulin aggregation turbidity, A650, 90 min; inhibition, % at 10 µM; 350,000 tested, 0.052% active; AID 588391, 2011;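 active means mean inhibition across replicates of 30% or more, whatever share of single replicates reach that level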
Target sequence (P07237 whole entry, looked up): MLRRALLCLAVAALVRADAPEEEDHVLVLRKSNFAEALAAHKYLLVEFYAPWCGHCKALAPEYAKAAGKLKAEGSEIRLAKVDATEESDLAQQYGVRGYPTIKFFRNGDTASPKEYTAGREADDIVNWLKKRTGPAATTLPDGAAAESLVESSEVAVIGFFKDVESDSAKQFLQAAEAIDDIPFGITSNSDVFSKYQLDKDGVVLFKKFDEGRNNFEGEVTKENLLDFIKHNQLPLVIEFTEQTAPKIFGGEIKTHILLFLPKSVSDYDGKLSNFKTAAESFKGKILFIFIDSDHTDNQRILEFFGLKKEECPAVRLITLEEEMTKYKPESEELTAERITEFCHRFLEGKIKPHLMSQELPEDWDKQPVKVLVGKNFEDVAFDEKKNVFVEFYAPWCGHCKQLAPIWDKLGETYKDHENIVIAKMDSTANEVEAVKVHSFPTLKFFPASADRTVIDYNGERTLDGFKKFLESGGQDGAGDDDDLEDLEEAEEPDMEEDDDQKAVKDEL
Rtt109 Vps75 = inhibitors of C. albicans Rtt109/Vps75 HAT, primary screen, biochemical, ThioGlo CoA-SH fluorescence, plate reader; Histone acetyltransferase RTT109 (Candida albicans (strain SC5314 / ATCC MYA-2876)), …; purified Rtt109/Vps75, 4 h; inhibition, % at 34.9 µM; 330,000 tested, 0.16% active;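 active means inhibition of at least 50% in every replicate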
* marks the source's active call; other numbers are inactive results; ? = inconclusive; . = no result given; ! = not active in a repeat. Shown are actives, neighbours in structure and some others; about 2.3% of the full set was active somewhere.

SMILES | DENV2 CPE rescue | ERp5 block | SIRT5 block | PDI turbidity | Rtt109 Vps75
Cc1cnc(NC(=O)C2CC(=O)N(c3cccc(Cl)c3)C2)s1 (configuration not stated) | 33* | -1 | 1 | -1 | -9
Cc1ccc(S(=O)(=O)N(C)C[C@H]2Oc3ccc(NC(=O)C4CCCCC4)cc3CC(=O)N([C@@H](C)CO)C[C@H]2C)cc1 | -2 | -1 | 1 | . | .
C[C@@H]1CCCCO[C@H](CN(C)Cc2ccc(C(=O)O)cc2)[C@H](C)CN([C@@H](C)CO)C(=O)c2cc(NC(=O)Nc3ccc4c(c3)OCO4)ccc2O1 | 6 | -2 | 4 | . | .
CCC(Sc1nc(C)cc(C)n1)C(=O)Nc1ccc(S(N)(=O)=O)cc1 (configuration not stated) | 14 | -2 | 3 | 1 | 1
CO[C@@H]1CN(C)C(=O)c2ccc(NC(=O)NC(C)C)cc2OC[C@@H](C)N(C(=O)CC2CC2)C[C@H]1C | 10 | -5 | 3 | . | .
Cc1noc(C)c1S(=O)(=O)N(C)C[C@@H]1OCCCC[C@@H](C)Oc2ccc(NC(=O)Cc3ccccc3)cc2C(=O)N([C@H](C)CO)C[C@@H]1C | -1 | -2 | -6 | . | .
C[C@H](NC(=O)[C@@H]1CCCN1C(=O)[C@@H]1CCCN1C(=O)OC(C)(C)C)c1ccccc1 | ? | -5 | 16* | . | .
Cc1cc(C)nc(NC(=O)c2ccc([N+](=O)[O-])o2)n1 | 93* | 3 | -2 | 11 | -8
Cc1ccc(S(=O)(=O)Nc2ccc3c(c2)CC(=O)N([C@H](C)CO)C[C@H](C)[C@@H](CN(C)S(=O)(=O)c2c(C)noc2C)O3)cc1 | -4 | 1 | 16* | . | .
CO[C@@H]1CN(C)C(=O)c2cc(NC(=O)NC(C)C)ccc2OC[C@@H](C)N(C)C[C@H]1C | ? | 0 | 1 | . | .
Cc1ccc(-c2cnc3c(c2)C(=O)N([C@H](C)CO)C[C@@H](C)[C@H](CN(C)C(=O)CN(C)C)O3)cc1 | 7 | 2 | -1 | . | .
COc1ccc(S(=O)(=O)N(C)C[C@@H]2Oc3ccc(NC(=O)c4ccncc4)cc3C(=O)N([C@H](C)CO)C[C@@H]2C)cc1 | -3 | 64* | -3 | . | .
O=C(CCc1nnc(Cc2cccc(C(F)(F)F)c2)o1)NCC(F)(F)F | 6 | -1 | 18* | -3 | .
C[C@H]1CN([C@@H](C)CO)C(=O)c2cc(C#CC3CCCCC3)cnc2O[C@H]1CN(C)S(=O)(=O)c1cccc(F)c1 | -5 | -5 | 2 | . | .
CCCNC(=O)C[C@@H]1C[C@@H]2c3cc(NC(=O)CC4CC4)ccc3O[C@@H]2[C@H](CO)O1 | 4 | -5 | 1 | . | .
Cc1nc(C(=O)NC2CCOCC2)sc1C1(C)CC(c2ccccc2)=NO1 (configuration not stated) | -14 | -4 | . | -3 | 1
C[C@@H]1CN([C@H](C)CO)S(=O)(=O)c2ccc(C3=CCCC3)cc2O[C@H]1CN(C)C(=O)c1ccncc1 | 45* | -3 | -11 | . | .
N#Cc1ccc(S(=O)(=O)N2CCc3[nH]c4ccc(F)cc4c3C2)cc1 | -2 | -6 | -1 | -1 | 54*
COc1ccc(CN(C)C[C@H]2Oc3ccc(NC(=O)Nc4ccc(C(F)(F)F)cc4)cc3C(=O)N([C@@H](C)CO)C[C@H]2C)cc1 | 4 | -4 | -2 | . | .
COc1ccc(NC(=O)Nc2ccc3c(c2)[C@H]2C[C@@H](CC(=O)O)O[C@@H](CO)[C@H]2O3)cc1 | 1 | 3 | 7 | . | .
CCC1=C(OC(=O)N(CC)CC)N2C(=O)OC(=NCCOC)[C@]2(Cc2ccccc2)[C@H]2C1=CC[C@H]1C(=O)N(CC)C(=O)[C@H]12 | 21* | -2 | . | 0 | -4
Cc1cccc(C)c1NC(=O)CN(C)C(=O)c1ccccc1SCC(=O)N1CCCC1 | 9 | 8 | 16* | 3 | 1
CC(C)NC(=O)N(C)C[C@H]1OCc2cnnn2CCCC(=O)N([C@@H](C)CO)C[C@@H]1C | 45* | 3 | 3 | . | .
CCCCCCCCCCCCCCCC[n+]1ccccc1 | ? | 7 | 6 | ? | 75*!
O=C(c1ccccc1F)N1C[C@@H]2[C@H](c3ccccc31)[C@H](CO)N2C(=O)c1ccc(F)cc1 | -7 | -1 | 3 | . | .
SMILES | DENV2 CPE rescue | ERp5 block | SIRT5 block | PDI turbidity | Rtt109 Vps75
CO[C@H]1CN(C)C(=O)c2cc(NC(=O)C3CCC3)ccc2OC[C@H](C)N(CC2CCCCC2)C[C@H]1C | 2 | -2 | -1 | . | .
CO[C@H]1CN(C)C(=O)c2cc(NC(=O)C3CCC3)ccc2OC[C@H](C)N(Cc2ccccn2)C[C@@H]1C | -3 | 3 | 3 | . | .
CC(C)n1cc(CN2CCCC(CNS(=O)(=O)c3cccc4cccnc34)C2)cn1 (configuration not stated) | 22* | 3 | 1 | 9 | 2
O=C(C1CCCC1)N1C[C@@H]2[C@H](c3ccccc31)[C@@H](CO)N2C(=O)Cc1ccccn1 | 34* | -3 | 3 | . | .
O=C(C1=NN[C@@H]2C(=O)N(c3cccc(F)c3)C(=O)[C@H]12)c1ccc2ccccc2n1 | -3 | -14 | 16* | 7 | 1
O=C(Nc1ccccc1F)N1CC(=O)N2[C@H](CO)[C@@H](c3ccc(C#CC4CCCC4)cc3)[C@@H]2C1 | -3 | 6 | 15 | . | .
COc1ccc(S(=O)(=O)N(C)C[C@H]2Oc3ccc(NC(=O)c4ccncc4)cc3C(=O)N([C@H](C)CO)C[C@H]2C)cc1 | -1 | -2 | -1 | . | .
CSc1ccccc1OCc1cc(C(=O)N2CCN(c3ccccc3)CC2C)no1 (configuration not stated) | -3 | -3 | -4 | 3 | 2
COc1ccc(N2CCN(C(=O)CN(C)S(=O)(=O)c3cc(C)ccc3OC)CC2)cc1 | . | -8 | 19* | 3 | -5
COc1ccc(CNC(=O)C[C@H]2C(=O)N(Cc3ccc(OC)cc3)C[C@@H]2Cc2ccccc2)cc1 | -1 | 7 | . | 0 | 4
CCC(=O)N1CC2(C1)[C@@H](c1ccc(-c3ccc(F)cc3)cc1)[C@@H](CO)N2C(=O)CC | 4 | 8 | 9 | . | .
CC(C)NC(=O)Nc1ccc2c(c1)C(=O)N([C@@H](C)CO)C[C@H](C)[C@@H](CN(C)CC1CCCCC1)O2 | 18 | -6 | -3 | . | .
C=CCNC(=O)CC1C(=O)NCCN1Cc1c(F)cccc1Cl (configuration not stated) | 13 | 6 | 32* | 4 | .
COc1ccc2c3c(n(C)c2c1)[C@H](CO)N(Cc1nccs1)CC31CCN(C(C)=O)CC1 | 27* | . | . | . | .
C=CCOc1ccc(C=NNc2ccc(S(=O)(=O)Nc3ccccc3C(=O)O)cc2[N+](=O)[O-])cc1OC | -10 | 1 | -7 | 28 | 12
CCO[C@H]1OC(C(=O)Nc2ccccc2)=C[C@@H](c2coc3ccccc3c2=O)[C@@H]1CCCO | 23*! | -1 | 5 | -3 | 0
O=C(NC1CCCC1)C(c1ccc(F)cc1)N(C(=O)c1csnn1)c1ccccc1 (configuration not stated) | -4 | 2 | -3 | 15 | 52*
